From PubChem BioAssay AID1159580 (chemical genetic matrix, 2015)
Values joined by “and” are separate entries in the source; they are usually repeats but may differ in a detail not shown here. Equal entries are not always repeated. Hit rate of the full screen: of about 5,500 compounds, about 2,000 (36%) were called active. Roughly 18% stayed inconclusive and do not appear here. Rule as the data show it: active = normalized growth mostly below about 0.91 (no sharp cut-off); inconclusive = no clear call, values can overlap the other calls; inactive = mostly above about 0.92. The list shows a part of the results.

Assay: chemical genetic growth profiling, strain panel (AID 1159580);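 also: tested at 20 µM; growth read once vehicle control cultures reached saturation at 30 °C; 1 = growth at the plate median or of vehicle wells; lower values mean less growth of the strain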
Settings: S. cerevisiae deletion strains, growth OD

Measured: normalized growth

COc1c2ccccc2nc2occc12
inactive: locus YAL013W, strain DEP1, stronger effect = lower value 0.918 | locus YAL021C, strain ccr4, stronger effect = lower value 0.943 | locus YAL026C, strain drs2, stronger effect = lower value 0.914 | locus YAL030W, strain snc1, stronger effect = lower value 0.971 | locus YBL061C, strain skt5, stronger effect = lower value 0.956 | locus YBR021W, strain FUR4, stronger effect = lower value 0.993 | locus YBR023C, strain chs3, stronger effect = lower value 0.926 | locus YBR171W, strain sec66, stronger effect = lower value 0.942 | locus YBR229C, strain ROT2, stronger effect = lower value 1 | locus YBR231C, strain swc5, stronger effect = lower value 0.969 | locus YBR279W, strain paf1, stronger effect = lower value 0.949 | locus YCL011C, strain gbp2, stronger effect = lower value 0.913 | locus YCL029C, strain bik1, stronger effect = lower value 0.953 | locus YCR088W, strain abp1, stronger effect = lower value 0.991 | locus YDL005C, strain med2, stronger effect = lower value 0.972 | locus YDL035C, strain GPR1, stronger effect = lower value 0.929 | locus YDL040C, strain nat1, stronger effect = lower value 0.982 | locus YDL074C, strain BRE1, stronger effect = lower value 0.867 | locus YDL101C, strain DUN1, stronger effect = lower value 0.934 | locus YDL185W, strain tfp1, stronger effect = lower value 0.99 | locus YDR001C, strain nth1, stronger effect = lower value 0.966 | locus YDR069C, strain doa4, stronger effect = lower value 0.942 | locus YDR137W, strain rgp1, stronger effect = lower value 0.93 | locus YDR159W, strain sac3, stronger effect = lower value 0.931 | locus YDR162C, strain NBP2, stronger effect = lower value 0.926 | locus YDR297W, strain sur2, stronger effect = lower value 0.97 | locus YDR318W, strain mcm21, stronger effect = lower value 0.928 | locus YDR334W, strain swr1, stronger effect = lower value 0.945 | locus YDR335W, strain msn5, stronger effect = lower value 0.938 | locus YDR388W, stronger effect = lower value 0.993 | locus YDR392W, strain spt3, stronger effect = lower value 0.767 | locus YEL003W, strain gim4, stronger effect = lower value 0.941 | locus YEL037C, strain rad23, stronger effect = lower value 0.954 | locus YEL061C, strain CIN8 (second series), stronger effect = lower value 0.976 | locus YEL061C, strain CIN8, stronger effect = lower value 0.993 | locus YER016W, strain bim1, stronger effect = lower value 0.981 | locus YER110C, stronger effect = lower value 0.937 | locus YER111C, strain swi4, stronger effect = lower value 0.981 | locus YER155C, strain BEM2, stronger effect = lower value 1.02 | locus YER167W, strain BCK2, stronger effect = lower value 0.941 | locus YFR010W, strain ubp6, stronger effect = lower value 0.919 | locus YGL078C, strain dbp3, stronger effect = lower value 0.944 | locus YGL167C, strain pmr1, stronger effect = lower value 0.949 | locus YGL173C, strain kem1, stronger effect = lower value 0.941 | locus YGL227W, strain vid30, stronger effect = lower value 0.989 | locus YGL248W, strain PDE1, stronger effect = lower value 0.929 | locus YGL253W, strain hxk2, stronger effect = lower value 0.946 | locus YHR013C, strain ard1, stronger effect = lower value 0.967 | locus YHR027C, strain rpn1, stronger effect = lower value 0.932 | locus YHR030C, strain SLT2, stronger effect = lower value 1 and 0.88 | locus YHR079C, strain IRE1 (second series), stronger effect = lower value 0.994 | locus YHR079C, strain IRE1, stronger effect = lower value 0.868 | locus YHR094C, strain hxt1, stronger effect = lower value 1.01 | locus YHR129C, strain ARP1, stronger effect = lower value 0.967 | locus YIL066C, strain RNR3, stronger effect = lower value 0.91 | locus YIL073C, strain SPO22, stronger effect = lower value 0.939 | locus YIL125W, strain kgd1, stronger effect = lower value 0.981 | locus YIR030C, strain dcg1, stronger effect = lower value 0.992 | locus YJL092W, strain hpr5, stronger effect = lower value 0.954 | locus YJL095W, strain BCK1 (second series), stronger effect = lower value 0.968 | locus YJL115W, strain asf1, stronger effect = lower value 0.947 | locus YJL129C, strain trk1, stronger effect = lower value 1.02 | locus YJL134W, strain LCB3, stronger effect = lower value 1.01 | locus YJL154C, strain vps35, stronger effect = lower value 0.979 | locus YJL168C, strain set2, stronger effect = lower value 0.991 | locus YJL187C, strain SWE1 (second series), stronger effect = lower value 0.927 | locus YJL187C, strain SWE1, stronger effect = lower value 0.968 | locus YJR066W, strain TOR1, stronger effect = lower value 0.894 | locus YKL009W, strain mrt4, stronger effect = lower value 0.881 | locus YKL068W, stronger effect = lower value 1.02 | locus YKL085W, strain MDH1 (second series), stronger effect = lower value 0.984 | locus YKL085W, strain MDH1, stronger effect = lower value 0.984 | locus YKL160W, strain elf1, stronger effect = lower value 0.917 | locus YKR026C, strain gcn3, stronger effect = lower value 0.982 | locus YKR091W, strain srl3, stronger effect = lower value 0.969 | locus YLL026W, stronger effect = lower value 0.974 | locus YLL041C, strain sdh2, stronger effect = lower value 0.963 | locus YLR027C, strain aat2, stronger effect = lower value 0.946 | locus YLR039C, strain RIC1, stronger effect = lower value 0.925 | locus YLR058C, strain SHM2, stronger effect = lower value 0.957 | locus YLR102C, strain apc9, stronger effect = lower value 1 | locus YLR113W, strain HOG1, stronger effect = lower value 0.872 | locus YLR221C, strain rsa3, stronger effect = lower value 0.927 | locus YLR258W, strain gsy2, stronger effect = lower value 0.938 | locus YLR262C, strain YPT6 (second series), stronger effect = lower value 0.884 | locus YLR262C, strain YPT6, stronger effect = lower value 1.04 | locus YLR268W, strain sec22, stronger effect = lower value 0.896 | locus YLR342W, strain FKS1, stronger effect = lower value 0.974 | locus YLR357W, strain rsc2, stronger effect = lower value 1.04 | locus YLR370C, strain arc18, stronger effect = lower value 0.967 | locus YLR384C, strain iki3, stronger effect = lower value 0.981 | locus YML016C, strain PPZ1, stronger effect = lower value 0.975 | locus YML120C, strain ndi1, stronger effect = lower value 0.915 | locus YML124C, strain tub3, stronger effect = lower value 0.978 | locus YMR078C, strain ctf18, stronger effect = lower value 0.974 | locus YMR125W, strain sto1, stronger effect = lower value 0.983 | locus YMR129W, stronger effect = lower value 0.975 | locus YMR205C, strain PFK2, stronger effect = lower value 0.938 | locus YMR223W, strain ubp8, stronger effect = lower value 0.912 | locus YMR231W, strain pep5, stronger effect = lower value 0.994 | locus YMR263W, strain SAP30, stronger effect = lower value 0.952 | locus YMR307W, strain GAS1, stronger effect = lower value 1.15 | locus YNL067W, strain RPL9B, stronger effect = lower value 0.951 | locus YNL128W, strain TEP1, stronger effect = lower value 0.952 | locus YNL153C, strain GIM3, stronger effect = lower value 0.889 | locus YNL183C, strain NPR1, stronger effect = lower value 0.865 | locus YNL209W, strain ssb2, stronger effect = lower value 0.952 | locus YNL233W, strain BNI4, stronger effect = lower value 0.888 | locus YNL250W, strain rad50, stronger effect = lower value 0.963 | locus YNL271C, strain bni1, stronger effect = lower value 0.985 | locus YNL298W, strain CLA4, stronger effect = lower value 0.909 | locus YNL307C, strain MCK1, stronger effect = lower value 0.908 | locus YNL322C, strain KRE1 (second series), stronger effect = lower value 0.982 | locus YNR049C, strain mso1, stronger effect = lower value 0.983 | locus YNR052C, strain pop2, stronger effect = lower value 0.955 | locus YOL012C, strain htz1 1.22 | locus YOR061W, strain CKA2, stronger effect = lower value 0.962 | locus YOR069W, strain VPS5, stronger effect = lower value 0.985 | locus YOR070C, strain gyp1, stronger effect = lower value 0.965 | locus YOR080W, strain dia2, stronger effect = lower value 0.962 | locus YOR136W, strain idh2, stronger effect = lower value 0.978 | locus YOR144C, strain elg1, stronger effect = lower value 0.97 | locus YOR231W, strain MKK1, stronger effect = lower value 0.861 | locus YOR265W, strain rbl2, stronger effect = lower value 0.98 | locus YOR316C, strain cot1, stronger effect = lower value 1.02 | locus YPL240C, strain hsp82, stronger effect = lower value 0.973 | locus YPL256C, strain CLN2, stronger effect = lower value 0.981 | locus YPR119W, strain clb2, stronger effect = lower value 1 | locus YPR141C, strain kar3, stronger effect = lower value 1.04 | locus YPR163C, strain tif3, stronger effect = lower value 0.925 | locus YPR167C, strain met16, stronger effect = lower value 0.953
active: locus YBR009C, strain hhf1, stronger effect = lower value 0.867 | locus YCL016C, strain dcc1, stronger effect = lower value 0.9 | locus YCL069W, strain vba3, stronger effect = lower value 0.882 | locus YDL192W, strain arf1, stronger effect = lower value 0.89 | locus YDR101C, strain arx1, stronger effect = lower value 0.876 | locus YDR195W, strain ref2 1.32 [resistant] | locus YDR502C, strain sam2, stronger effect = lower value 0.918 | locus YER015W, strain faa2, stronger effect = lower value 0.923 | locus YER155C, strain BEM2 (second series), stronger effect = lower value 0.648 | locus YGL086W, strain mad1, stronger effect = lower value 0.907 | locus YGL240W, strain doc1, stronger effect = lower value 0.791 | locus YGR135W, strain pre9, stronger effect = lower value 0.888 | locus YGR252W, strain gcn5, stronger effect = lower value 0.728 | locus YHR142W, strain chs7, stronger effect = lower value 0.842 | locus YHR200W, strain rpn10, stronger effect = lower value 0.882 | locus YJL164C, strain tpk1, stronger effect = lower value 0.907 | locus YJL166W, strain qcr8, stronger effect = lower value 0.901 | locus YKR001C, strain vps1, stronger effect = lower value 0.766 | locus YLL001W, strain dnm1, stronger effect = lower value 0.872 | locus YLR320W, strain mms22, stronger effect = lower value 0.871 | locus YLR330W, strain CHS5, stronger effect = lower value 0.917 | locus YLR371W, strain rom2, stronger effect = lower value 0.81 | locus YLR418C, strain cdc73, stronger effect = lower value 0.744 | locus YML032C, strain rad52, stronger effect = lower value 0.786 | locus YMR058W, strain fet3, stronger effect = lower value 0.894 | locus YNL071W, strain lat1, stronger effect = lower value 0.914 | locus YNL248C, strain rpa49, stronger effect = lower value 0.75 | locus YOL147C, strain pex11, stronger effect = lower value 0.924 | locus YOR001W, strain rrp6, stronger effect = lower value 0.89 | locus YOR083W, strain WHI5, stronger effect = lower value 0.852 | locus YOR106W, strain vam3, stronger effect = lower value 0.824 | locus YOR184W, strain ser1, stronger effect = lower value 0.855 | locus YOR270C, strain vph1, stronger effect = lower value 0.73 | locus YOR290C, strain snf2, stronger effect = lower value 0.858 | locus YPL051W, strain arl3, stronger effect = lower value 0.892 | locus YPL078C, strain atp4, stronger effect = lower value 0.842 | locus YPL106C, strain sse1, stronger effect = lower value 0.826 | strain wtn01, stronger effect = lower value 0.894
0.873 (inactive) and 0.874 (active): locus YJL095W, strain BCK1, stronger effect = lower value
